Results on 40 compounds are retold here after PubChem BioAssay (NCI).

Compounds without any hit were thinned out: in the full panel of roughly 79,000, 15% have a hit. Values without a mark were called inactive. The source made the active and inactive calls. Cut-off read from the data, not from the text of the source: active = growth inhibition above about 70%; inactive = the rest.

A short description of the test: NCI Yeast Anticancer Drug Screen. Data for the sgs1 mgt1 strain (AID 161).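 Note: 0% = growth of cultures given vehicle only.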 Conditions: S. cerevisiae sgs1 mgt1 strain, at 50.0 µM, stronger effect = higher value. A digest of the protocol: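 Percent growth inhibition was derived by comparing compound-exposed mutant yeast with vehicle-exposed cultures. The strain carries alterations in DNA damage repair.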
Turning to `CCOC(=O)/C=C\n1c(=O)cc(C)c2ccccc21`, the growth inhibition was 7.45%.

Consider `C[n+]1cc(I)cc2ccccc21`, for which the growth inhibition was -9.55%.

With `CC(=O)Oc1cc2oc([O-])c[n+]2c2ccccc12`, the growth inhibition is 22.7%.

Regarding `N#CNc1ccccc1`, the growth inhibition was -12.2%.

Turning to `COC(O)C(=O)c1c2c(cc3c1CCC3)CCC2` (stereo not given), the growth inhibition is 39.3%.

Take `C=CCCCCCCCC(O)C1C[C@H](O)C(CCCCC)O1` (stereo not given in full): the growth inhibition was 9.25%.

In the case of `CCOC(=O)C1C(c2ccc(N(C)C)cc2)c2cc3c(cc2OC1(C)N1CCCC1)OCO3` (stereo not given), the growth inhibition is -2.1%.

Take `Cc1c2ccccc2nc(CSCCO)[n+]1[O-]`: the growth inhibition is -7.95%.

For `CNC(=O)/C=C/C1=CN2C(=O)c3ccc(C)c(O)c3NC(OC)C2C1` (stereo not given), the growth inhibition was 93% (active).

Turning to `COC(OC)C1(CCc2ccccc2)NC(=O)N(C)C1=O` (stereo not given), the growth inhibition was 5.6%.

In the case of `ClC(Cl)C1OCCCO1`, the growth inhibition is -23.2%.

In the case of `OC(CN(C1CCCCC1)C1CCCCC1)c1ccnc2c(Cl)cc(Cl)cc12` (stereo not given), the growth inhibition is 7.3%.

On to `CC(=O)OC1CCC2(C)C(CCC3C2C(=O)C(Br)C2(C)C(C(C)=O)CCC32)C1` (stereo not given), for which the growth inhibition was 7.95%.

As to `CCCCSc1ccc2n(C)c(-c3ccc(/C=N\NC(=O)c4ccc(C(=O)N/N=C\c5ccc(-c6c[n+]7cc(SCCCC)ccc7n6C)cc5)cc4)cc3)c[n+]2c1`, the growth inhibition was -17.9%.

With `O=C(O)c1c[nH]c(=O)[nH]c1=O.[Cu+2]`, the growth inhibition is -12.4%.

For the compound `COc1cccc2c1OC(=O)NC2O` (stereo not given), the growth inhibition is -17.9%.

In the case of `COc1c(Cl)cc(Cl)c(C)c1C(C)C(=O)O` (stereo not given), the growth inhibition is 2.6%.

On to `COc1ccc(NC(=O)Oc2ccc3c(C)cc(=O)oc3c2)c(OC)c1` (tested in a mixture with another compound), for which the growth inhibition was -22.6%.

Take `C(=N\N=C\c1ccccc1)/c1ccccc1`: the growth inhibition was 3.5%.

Consider `COC(=O)C1CC(=O)N(C)c2sc(C)c(C)c2C1=O` (stereo not given), for which the growth inhibition was 89% (active).

With `CC1CCCC(CCO)CC1` (stereo not given), the growth inhibition was 6.4%.

For `CC(N)(C(=O)O)c1ccccc1` (stereo not given), the growth inhibition was 18.6%.

In the case of `O=C1CC[C@@H](S(=O)(=O)c2ccccc2)[C@@H](/C=C/c2ccccc2)O1`, the growth inhibition is 7.15%.

For `CC(=O)/C(=C\c1ccccc1)C(=O)CCN(C)C`, the growth inhibition was 14.4%.

Turning to `CCN(CC)C(=O)c1ccc(C(C)C)cc1`, the growth inhibition was 27.9%.

For `O=[N+]([O-])c1ccc(OCCCCCBr)c(Cl)c1`, the growth inhibition was 70.3% (active).

For the compound `O=[N+]([O-])c1cc(Br)cc2c1[nH]c1nc3ccc(C(F)(F)F)cc3nc12`, the growth inhibition was 8.1%.

As to `O=c1cc(NC(c2ccccc2)c2ccccc2)[nH]c(=O)[nH]1`, the growth inhibition is 8.95%.

As to `N#C[C@H](c1nc2ccccc2[nH]1)c1nc2ccccc2nc1Cl`, the growth inhibition is 21.9%.

Consider `CCN(CC)CCNC(=O)c1cn2c(ccc3sc4ccccc4c(=O)c32)n1`, for which the growth inhibition is 48.7%.

Consider `O=C(NCc1ccco1)Nc1ccccc1`, for which the growth inhibition was -11.7%.

On to `CCO[C@H]1c2cc3c(cc2[C@@H](c2cc(OC)c(OC)c(OC)c2)[C@H]2C(=O)OC[C@@H]21)OCO3`, for which the growth inhibition is 26.9%.

As to `CC(C)/C=N\n1c(N)c(C#N)c(C#N)c1C(C)C`, the growth inhibition was -37%.

Regarding `N#CCC(=O)NCCc1c[nH]c2ccccc12`, the growth inhibition was -14.7%.

With `CCOC(=O)C(C(=O)OCC)=C1c2ccccc2Oc2ccccc21`, the growth inhibition was 14.7%.

On to `N#CCCCCC12C3C(=O)N(c4ccccc4)C(=O)C3ON1O[C@@H]1C(=O)N(c3ccccc3)C(=O)[C@@H]12` (stereo not given in full), for which the growth inhibition was 26.7%.

On to `O=C1c2ccccc2-c2nc(-c3ccncc3)cc3c2c1nc1ccccc13`, for which the growth inhibition was 27.2%.

For the compound `COc1ccccc1C(=O)N(C)c1ccc(Cl)c(C(=O)OC(C)C)c1`, the growth inhibition is 46.4%.

Turning to `Cc1cn(CCCCCCCCCCCCOc2c3occc3cc3ccc(=O)oc23)c(=O)[nH]c1=O`, the growth inhibition was -3.5%.

For `O=CNc1ccc(Br)cc1`, the growth inhibition is 11.4%.
